An excerpt weighted towards active compounds, which were near 12% of everything screened.
HP1b binding inh: inhibitors of HP1-beta chromodomain binding to methylated histone tails; Potency, µM (highest dose often 114 µM), actives largely listed as inhibitors; AID 540317; P83916; AlphaScreen HP1-beta / biotin-H3K9me3 peptide binding; 390,000 compounds, 0.56% hits; further: nearly all actives have a fitted effect of over 70% in size
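AlphaScreen: HP1-beta (50 nM) preformed 30 min with biotin-H3(1-18)K9me3 peptide (50 nM) in PBS pH 7.4, 0.01% Tween-20. Compound added for 30 min at RT, then streptavidin donor/nickel chelate acceptor beads (10 ug/mL) for 30 min.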
Sfp inh: blocks B. subtilis Sfp PPTase activity; Q9F4F7; Biochemical Sfp PPTase activity, qHTS; Potency, µM, most hits filed as inhibitors; 310,000 compounds, 3.5% hits; AID 1490;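 further: the enzyme is Sfp with the accession as filed and its product quenches rhodamine fluorescence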
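Sfp 15 nM + cpd, 15 min RT; start w/ rhodamine-CoA 5 uM, BHQ-2-YbbR 12.5 uM (final); 50 mM Hepes pH 7.6, 10 mM MgCl2, 0.01% NP-40, 0.01% BSA; read 525/598 nm at 0 and 30 min.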
JMJD2A Tudor: blocks the human JMJD2A Tudor domain | O75164 | AlphaScreen JMJD2A-Tudor / H3K4me3 peptide binding | Potency, µM (top dose mostly 114 µM), most hits filed as inhibitors | 390,000 compounds, 4.4% hits; further: nearly all actives have a fitted effect of over 50% in size
BAZ2B inh: inhibitors of human BAZ2B bromodomain; AlphaScreen BAZ2B-H3K14Ac peptide displacement; Potency, µM (doses to about 114 µM), usual class: inhibitors; 360,000 compounds, 4.4% hits; further: nearly all actives have a fitted effect of over 60% in size
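AlphaScreen displacement of biotin-H3(5-23)K14Ac peptide (50 nM final) from BAZ2B (50 nM final) in PBS pH 7.4, 0.01% Tween-20; complex preformed 30 min RT, then compounds (top 110 uM) 30 min RT, beads 20 min dark.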
G9a block: G9a (human) methyltransferase inhibition; AID 504332; Q96KQ7; 350,000 compounds, 8.8% hits; G9a H3K9 monomethylation, AlphaScreen, 2 h; Potency, µM (series often up to 102 µM), usual class: inhibitors; further: nearly all actives have a fitted effect of over 75% in size
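Methyltransferase reactions run at room temperature for 2 h (20 nM enzyme, 500 nM biotin-H3K9 peptide, 20 uM SAM) after a 15 min compound preincubation; product detected by AlphaScreen beads and anti-H3K9me1 antibody.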
PLK1 PBD inh: PLK1 (human) polo-box domain binding inhibition. P53350. Plk1 PBD binding of FITC phosphopeptide, fluorescence polarization. Potency, µM, most hits filed as inhibitors. 360,000 compounds, 2.8% hits. AID 720504; further: series mostly up to about 57 µM; nearly all actives have a fitted effect of over 65% in size
Target sequence (P53350 whole entry, looked up, the tested form may be a part): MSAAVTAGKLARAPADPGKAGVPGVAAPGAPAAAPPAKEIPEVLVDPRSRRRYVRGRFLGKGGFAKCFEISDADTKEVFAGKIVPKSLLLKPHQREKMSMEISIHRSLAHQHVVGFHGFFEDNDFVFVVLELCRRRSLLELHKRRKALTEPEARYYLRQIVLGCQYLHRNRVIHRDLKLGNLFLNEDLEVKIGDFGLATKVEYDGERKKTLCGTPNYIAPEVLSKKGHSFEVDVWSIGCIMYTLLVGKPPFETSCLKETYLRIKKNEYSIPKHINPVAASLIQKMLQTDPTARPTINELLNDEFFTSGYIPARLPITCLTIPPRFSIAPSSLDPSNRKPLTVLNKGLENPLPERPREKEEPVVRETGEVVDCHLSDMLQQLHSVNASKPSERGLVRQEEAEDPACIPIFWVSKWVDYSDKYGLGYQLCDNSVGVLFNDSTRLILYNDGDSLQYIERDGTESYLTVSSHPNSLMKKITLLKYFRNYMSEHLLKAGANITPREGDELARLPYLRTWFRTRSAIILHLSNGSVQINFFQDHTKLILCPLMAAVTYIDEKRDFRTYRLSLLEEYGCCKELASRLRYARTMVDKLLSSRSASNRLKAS
Hits are given with their value; . = inactive; ? = inconclusive; / = no result shown; ! = not confirmed by another sample; [ ] = remark or other dose. The call rests on the fitted dose curve; in most records, active means well fitted curve in the direction sought with a large enough effect; inconclusive means small, poorly fitted or top-dose-only effect, or another doubt; inactive means no such curve, though single readings can be large; an effect the other way counts as inactive or inconclusive.

SMILES	HP1b binding inh	Sfp inh	JMJD2A Tudor	BAZ2B inh	G9a block	PLK1 PBD inh
COC1(OC)C=CC(=O)C=C1NC(=O)c1ccccc1OC(C)=O	.	/	.	/	/	/
Cc1cccc(C#Cc2ccccc2)n1	.	50.1µM!	?	.	20µM!	.
Cc1ccc(S(=O)(=O)N(CC(=O)Nc2ccccc2C(=O)O)c2ccc(Cl)cc2)cc1	.	.	.	?	.	38µM
NC(=O)c1cc(-c2csc(NCCc3ccccc3)n2)ccc1O	?	?	?	56.2µM	35.5µM	29.9µM
CC(NC(=O)COC(=O)c1ccco1)C12CC3CC(CC(C3)C1)C2 (stereo unspecified)	.	/	.	/	/	/
Oc1ccccc1NCC(O)Cn1ccc2ccccc21 (stereo unspecified)	.	.	2.8µM	50µM	28µM	?
CC(C)(C)NC(=O)C(c1cccs1)N(Cc1ccc(F)cc1)C(=O)c1csnn1 (stereo unspecified)	.	.	?	.	/	27µM
NS(=O)(=O)c1ccc(CCNC(=O)CCNS(=O)(=O)c2ccccc2C(F)(F)F)cc1	.	/	.	.	.[2.33 µM]	.
CCN1C(=O)/C(=C/c2ccc(C)s2)SC1=Nc1ccc(OC)cc1	.	.	?	?	?	.
N#Cc1ncc(Cc2ccccc2)nc1C#N	.	.	.	?	50.1µM	.
CCc1cccc(C)c1NC(=O)CN1C(=O)c2ccccc2Sc2ncccc21	.	/	.	.	.	/
Cc1cc(C)c(NC(=O)Cn2nc3c(cc2=O)CCCC3)c(C)c1	.	/	.	.	.	/
CCOC(=O)CSc1nnc(-c2cc(OC)c(OC)c(OC)c2)o1	.	.	.	.	/	.
CCOc1ccc(C(=O)/C=C/Nc2ccc(S(=O)(=O)N=C(N)N)cc2)cc1	.	.	.	.	.	.
CCn1c(CNC(=O)COc2ccc(C(C)C)cc2)nnc1SCC(=O)Nc1cc(F)ccc1C	.	.	28µM	.	?	.
CCOC(=O)c1cnc2c(cnn2C)c1NCCC#N	.	.	.	.	.[12.7 µM]	.
COc1cccc(C2CC(=O)Nc3c2c(=O)[nH]c2nc4ccccc4n32)c1 (stereo unspecified)	.	/	.	.	.	/
COc1ccc(NC(=O)Nc2cccs2)cn1	.	56.2µM	.	.	35.5µM	.
O=C(OCc1cc(=O)n2c(n1)sc1ccccc12)c1ccc(O)cc1O	.	.	.	.	?	.
CN1C(=O)Cc2cc(S(=O)(=O)CCC(=O)N3CCN(c4cccc(Cl)c4)CC3)ccc21	.	/	.	.	.	/
OCCNc1nc(N2CCN(Cc3ccccc3)CC2)nc2ccccc12	.	.	.	.	?	.
Nc1ccc(S(=O)(=O)Nc2nccs2)cc1N=Nc1ccccc1[N+](=O)[O-]	40µM	/	40µM	/	/	30µM
Cc1cccc(/C=N/NC(=O)C[n+]2ccccc2)c1	.	/	.	.	.[0.501 µM]	.
CC(C)(C)c1nn(-c2ccccc2)c2[nH]c(=O)c(C=O)cc12	.	.	.	.	?	.
O=C(NCc1ccco1)C1Cc2ccccc2CN1C(=O)c1ccco1 (stereo unspecified)	.	.	?	79µM	.	.
SMILES	HP1b binding inh	Sfp inh	JMJD2A Tudor	BAZ2B inh	G9a block	PLK1 PBD inh
O=c1[nH]nc(N=Nc2c(O)[nH]c3ccc(F)cc23)c(=O)[nH]1	.	/	.[11.4 µM]	/	/	.
COc1ccc(C(=O)NCCc2c[nH]c3ccc(OC)cc23)cc1	.	.	.	?	.	.
Cc1cccc(NC(=S)NC2CCCC2)n1	.	10µM	.	?	.	.
Cc1c(NC(=O)CSc2n[nH]c(=O)n2-c2ccccc2)c(=O)n(-c2ccccc2)n1C	?	.	22µM	.	.	27µM
CCOc1ccc(C(=O)C(CCC(CN(C)C)C(=O)c2ccc(OCC)cc2)CN(C)C)cc1 (stereo unspecified)	.	.	?	?	?	26.7µM
CC(C)=C1C2CCC1C(C(=O)Nc1sc(C)c(-c3ccc(C(C)C)cc3)c1C(N)=O)C2C(=O)O (stereo unspecified)	.	?	.	.	.	30µM
O=S(=O)(Nc1ccc(Br)cc1)c1cccc(NC(=S)NCCN2CCOCC2)c1	.	?	.	.	31.6µM	?
O=C(CCS(=O)(=O)c1cc(Br)cc2c1N(C(=O)C1CC1)CC2)NCc1ccccc1Cl	.	/	.	.	.	/
CCCCc1nc2cc(C(=O)N3CCCCC3CCNC(C)=O)ccc2o1 (stereo unspecified)	.	.	?	.	?	24µM
O=C1CCC(C(=O)OCc2cc(Cl)ccc2OC(F)F)N1 (stereo unspecified)	.	.	40µM	.	.	27µM
COc1ccc(NCC(=O)N/N=C/c2cc([N+](=O)[O-])ccc2N2CCCC2)cc1	?	.	?	?	8.91µM	13.4µM
Cc1oc(-c2ccccc2F)nc1CS(=O)(=O)CC(=O)N1CCN(c2ccc(Cl)cc2)CC1	.	/	?	?	?	/
O=[N+]([O-])c1cccc(-c2nc3ccc([N+](=O)[O-])cc3[nH]2)c1	.	.	20µM	.	79µM	9.5µM
Cc1cc(/C=C2\SC(=S)N(C)C2=O)c(C)n1-c1cccc(O)c1	.	?	.[11.4 µM]	.	.	.
O=C1C=CC(=O)N1c1ccc(Sc2ccc([N+](=O)[O-])cc2)cc1	/	8.91µM	/	?	8.91µM	/
CN(C(=O)CSc1nnc(-c2ccc(F)cc2)c2ccccc12)C1CCS(=O)(=O)C1 (stereo unspecified)	.	.	.	?	22.4µM	?
O=C1CCCC2=C1C(c1cccs1)Nc1ccc3ncccc3c12 (stereo unspecified)	.	.	.	.	.[12.7 µM]	.
CCOC1CCCC(n2cnc3c(=S)nc[nH]c32)O1 (stereo unspecified)	?	/	17.8µM	/	/	.
Cc1nc(NC(=O)c2ccccc2)sc1-c1csc(N)n1	.	.	?	?	8.91µM	.
COC(=O)[C@H](CCSC)NC(=O)C/C=C\[C@@H](C)CO	/	.	/	/	/	/
COC(=O)C(C)Sc1nc2c(c(=O)n(C)c(=O)n2C)n1CCC(C)C (stereo unspecified)	.	.	.	.	79µM	.
CCOCc1nnc(NC(=O)c2cc(OC)cc(OC)c2)s1	.	.	.	.	32µM	.
CCCCS(=O)(=O)N1C2=NC(C(=O)OC)=C(C(=O)OC)[C@@H]3Nc4ccccc4[C@]23C[C@H]1C(=O)OC	/	.	/	/	/	/
CCN1C(=O)[C@H]2[C@H]3[C@H](O)[C@H](O)C/C(=N/OC[C@@H]4O[C@H](c5ccccc5)C=C[C@@H]4Oc4ccc(OC)cc4)[C@@H]3CC[C@@H]2C1=O	/	.	/	/	/	/
COc1ccc(S(=O)(=O)c2cc3cc(OC)ccc3oc2=O)cc1	.	/	.	.	.	/
Cn1c(N)c(C(=O)COC(=O)c2cc(-c3ccco3)nc3ccccc23)c(=O)n(C)c1=O	?	13µM	56µM	.	7.9µM	?
